From PubChem BioAssay
USP28 block: blocks human USP28 ubiquitin-rhodamine cleavage; Q96RU2; purified USP28, Ub-rhodamine cleavage fluorescence, 30 min; inhibition, % at 25 µM; 47,000 compounds, 3% hits
USP17 inh: human USP17-like deubiquitinase inhibition. A8MUK1. purified USP17, Ub-rhodamine cleavage fluorescence, 3 h. inhibition, % at 50 µM. 47,000 compounds, 6.5% hits. AID 1645855
USP8 block: blocks human USP8 ubiquitin-rhodamine cleavage; 47,000 compounds, 4.2% hits; purified USP8, Ub-rhodamine cleavage fluorescence, 30 min; P40818; inhibition, % at 20 µM
USP10 block: human USP10 deubiquitinase inhibition; Q14694; purified USP10, Ub-rhodamine fluorescence, 60 min; inhibition, % at 20 µM; 47,000 compounds, 1.1% hits; AID 1645856
USP30 inh: human USP30 deubiquitinase inhibition | 47,000 compounds, 5.3% hits | inhibition, % at 25 µM | AID 1645860 | purified USP30, Ub-rhodamine cleavage fluorescence | Q70CQ3
Target sequence (Q70CQ3 whole entry, looked up): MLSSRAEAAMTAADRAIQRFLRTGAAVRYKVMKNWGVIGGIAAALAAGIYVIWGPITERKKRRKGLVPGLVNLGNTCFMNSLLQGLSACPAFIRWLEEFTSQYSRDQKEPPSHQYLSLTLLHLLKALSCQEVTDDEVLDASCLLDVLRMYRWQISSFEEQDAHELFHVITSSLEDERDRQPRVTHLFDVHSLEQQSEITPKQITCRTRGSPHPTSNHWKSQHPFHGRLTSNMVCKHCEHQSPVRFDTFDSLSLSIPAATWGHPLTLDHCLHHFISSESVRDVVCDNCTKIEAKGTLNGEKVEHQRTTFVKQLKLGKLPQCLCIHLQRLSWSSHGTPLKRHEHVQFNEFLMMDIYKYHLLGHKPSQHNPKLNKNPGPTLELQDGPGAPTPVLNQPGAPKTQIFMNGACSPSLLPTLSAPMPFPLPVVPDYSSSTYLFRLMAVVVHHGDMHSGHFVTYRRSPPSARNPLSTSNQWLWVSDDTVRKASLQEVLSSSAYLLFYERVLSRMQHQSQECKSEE
Starred values were filed as active, the others as inactive; nt = not tested or not shown. Compounds with a hit are over-represented: about 13% of the library has one in this group of screens. Rule as the data show it: active = inhibition above about 30%; inactive = the rest.

SMILES | USP28 block | USP17 inh | USP8 block | USP10 block | USP30 inh
CCc1nc(-c2c(C)cc(C)nc2NC(=O)c2ccccc2C)no1 | 9 | 16 | 24 | 1 | 10
Cc1ccc2nc(NC(=O)c3cc4c(cc3[N+](=O)[O-])OCCO4)sc2c1 | -38 | 2 | -33 | -7 | -140
Cc1cccc(C(C)C)c1NC(=O)Cn1c(COc2ccccc2)nc2ccccc21 | 3 | nt | 28 | 8 | 22
Cc1nn(C)c2c1[C@@H](c1ccc3c(c1)OCCO3)[C@H](NC(=O)c1ccc(Cl)cc1)C(=O)N2 | 18 | 0 | -8 | -2 | 7
O=C(CSc1nnc(-c2cccc(Cl)c2)o1)N1CCCc2ccccc21 | 23 | 23 | 20 | 6 | 32*
O=C(COc1ccccc1[N+](=O)[O-])Nc1cccc(-c2nc3ccccc3[nH]2)c1 | -1 | -51 | 24 | 5 | 15
Cc1nc(C2CN(Cc3ccnc(N4CCCC4)n3)CCO2)cc(=O)[nH]1 (stereo not drawn) | -8 | -8 | 1 | -6 | -37
Cc1cc(C)n(-c2ccc(C(=O)NCc3cn4cc(C(F)(F)F)cc(Cl)c4n3)cc2)n1 | 19 | 37* | -3 | -2 | 0
COc1ccccc1CNC(=O)C1CCCN(c2nc3c(C)cc(C)cc3s2)C1 (stereo not drawn) | -14 | -3 | -16 | 1 | 6
CC(C)n1cnc2nnc3ccc(C(=O)NCc4cccnc4)cc3c21 | -10 | -18 | 0 | 1 | -10
O=C1CC(C(=O)Nc2ccc(F)cc2)n2nc(SCc3ccccc3)nc2N1 (stereo not drawn) | 28 | 2 | 12 | 9 | 58*
CC(NC(=O)c1ccc2ccccc2n1)c1ccccc1 (stereo not drawn) | 23 | 18 | 15 | 3 | 44*
Cc1ccc(CN2C(=O)c3cc4ccccc4n3CC2(C)C(=O)NCc2ccccc2)o1 (stereo not drawn) | 8 | 64* | 5 | 7 | 30
COc1ccccc1-c1noc2ncnc(NCC3CCCO3)c12 (stereo not drawn) | 12 | 14 | 2 | 0 | 19
O=C(NC1CCCCCC1)c1cn(Cc2ccccc2)nc1-c1cccnc1 | -2 | 2 | 4 | 2 | 14
O=c1c2ccsc2ncn1Cc1ccccc1F | 32* | -14 | 2 | 0 | 1
COc1ccc(Nc2nc(C(=O)NCc3ccc4c(c3)OCO4)cc3occc23)cc1 | 25 | 63* | 67* | 33* | -37
C[C@@H]1[C@H](O)[C@@H](C)/C=C/C=C\C=C/C=C/C=C/C=C/C=C/[C@H](O[C@@H]2O[C@H](C)[C@@H](O)[C@H](N)[C@@H]2O)C[C@@H]2O[C@](O)(C[C@@H](O)C[C@@H](O)[C@H](O)CC[C@@H](O)C[C@@H](O)CC(=O)O[C@H]1C)C[C@H](O)[C@H]2C(=O)O | -47 | -50 | -107 | -7 | -211
COC1=C(C)C(C)(O)c2[nH]c3ccccc3c2C1=O (stereo not drawn) | 6 | 42* | 0 | -3 | -4
COc1ccc(CCNS(=O)(=O)c2ccc(N3C(=O)CCS3(=O)=O)cc2C)cc1 | -3 | -2 | 1 | 5 | -6
OCCN1CCN(C(c2cccc(Cl)c2)c2ccccc2Cl)CC1 (stereo not drawn) | 8 | -8 | 6 | 1 | -13
O=C(COc1ccc(Cl)cc1)NCc1nnc(SCC(=O)NCc2ccc3c(c2)OCO3)o1 | 0 | 70* | 30 | 1 | 26
CCOC(=O)c1ccc(NC(=O)Cc2sc(Nc3ccc(O)cc3)nc2O)cc1 | -3 | 24 | 0 | 4 | -13
COc1ccccc1CNC(=O)c1[nH]cnc1C(=O)NCCc1c[nH]c2ccccc12 | 0 | -16 | -142 | 6 | -1
O=C(Cc1cccc2ccccc12)N1CCC(Cc2ccccc2)CC1 | 4 | 20 | 10 | 17 | 44*
SMILES | USP28 block | USP17 inh | USP8 block | USP10 block | USP30 inh
COc1ccc(-c2nnn(CC(=O)Nc3ccccc3)n2)cc1 | 39* | 49* | 2 | 10 | 46*
O=C(COc1ccccc1)Nc1cc(-c2ccc(F)c(F)c2)no1 | nt | 81* | 11 | 19 | nt
Cc1cccc(C)c1NC(=O)c1ccn(COc2ccccc2)n1 | 36* | -1 | 3 | -1 | 15
COc1cn(-c2ccc(F)cc2)nc1C(=O)Nc1ccc(F)c(F)c1 | 4 | 35* | 4 | 12 | 32*
O=C(c1noc2ccc(S(=O)(=O)Nc3cccc(F)c3)cc12)N1CCOCC1 | -9 | -14 | -18 | -1 | -7
Cc1oc(-c2ccno2)cc1S(=O)(=O)NCCC1=CCCCC1 | 8 | 15 | 4 | 0 | 8
COc1ccc(CCNC(=O)[C@@H](NC(=O)N2CCn3c2nc2ccccc23)C(C)C)cc1OC | 1 | -7 | -1 | -2 | 0
CC(=O)N1CCC2(CC1)N=C(c1ccccc1O)CC(c1ccc(C)cc1)N2 (stereo not drawn) | 2 | -6 | 12 | -2 | -48
COC(=O)C(Cc1ccccc1)NC(=O)CSc1nc2ccc(Cl)cc2[nH]1 (stereo not drawn) | 0 | 7 | 43* | -1 | -24
O=C(c1[nH]nc2c1CCc1ccccc1-2)N1CCC(Cc2ccccc2)CC1 | 15 | 4 | 0 | 6 | 8
CCc1nc(SCC(=O)Nc2cc(C)ccc2OC)c2oc3ccccc3c2n1 | 3 | 41* | 5 | 3 | 42*
CC(C)Cc1nc2sc3c(SCC(=O)NC(c4ccccc4)c4ccccc4)ncnc3c2c2c1CCC2 | 1 | 0 | -12 | 1 | 12
COc1cccc2c1C(=O)c1ccc3c(c1C2=O)C(=O)C[C@@H](C)C3 | 4 | 30* | 0 | -2 | -51
CC1(C(=O)NC2CCCC2)Cn2c(ccc2-c2ccco2)C(=O)N1Cc1ccccc1 (stereo not drawn) | -10 | 30 | 57* | -6 | -234
COc1cccc(-c2ccc(SCC(=O)Nc3ccc(F)c(F)c3)nn2)c1 | 8 | 14 | 32* | 10 | 24
COc1cc2c(cc1OC)CN(C(=O)C(NC(=O)c1ccccc1)C(C)C)CC2 (stereo not drawn) | 3 | 20 | 53* | -2 | 4
CCc1nc(Sc2ccc3ccccc3c2)c2oc3ccccc3c2n1 | 5 | 51* | -1 | 5 | 52*
COc1ccc(C2CC(=O)N(Cc3ccccc3F)c3ccccc3S2(=O)=O)cc1OC (stereo not drawn) | 0 | 36* | 33* | 10 | -59
CC(C)OCCCN1C(=O)c2[nH]nc(-c3ccccc3O)c2C1c1cccc(Cl)c1 (stereo not drawn) | 4 | 27 | 55* | 25 | 5
CC1(C)Cc2c(sc3nc(SCc4ccccc4)nc(N4CCOCC4)c23)CO1 | -4 | 3 | 5 | 2 | -20
CC(NC(=O)COc1ccc2ccccc2c1)C(=O)O (stereo not drawn) | -8 | 0 | 7 | 0 | 2
CC12C(=O)N(Cc3ccccc3)CC(=O)N1CCc1c2[nH]c2ccccc12 (stereo not drawn) | nt | 3 | 3 | 3 | nt
Cc1nc(-c2ncc(C)[nH]2)cc(C2CCCN(C(=O)Cc3ccc(F)cc3)C2)n1 (stereo not drawn) | 5 | 0 | 2 | -1 | 11
Cn1c(=O)c2c(nc3n(-c4ccccc4F)c(-c4ccccc4)cn23)n(C)c1=O | 2 | 39* | 9 | 0 | 72*
